# Measured values reported in PubChem BioAssay (NCATS).
# Unmarked numbers belong to inactive results. Calls come from the whole dose curve; as a rule, active = well fitted activation curve with a large enough effect; inconclusive = small, poorly fitted or top-dose-only effect; inactive = flat fitted curve, though single readings scatter.
# Assay: Cellular Toxicity (caspase-3) SHSY5Y (AID 657)
# Settings: SH-SY5Y caspase-3 activation, DMSO zero, 10 µM staurosporine = 100%; series mostly up to 91.7 µM; caspase-3 activation: at the top concentration
# Source text: NIH Chemical Genomics Center [NCGC]
# NIH Molecular Libraries Screening Centers Network [MLSCN]
# National Institutes of Environmental Health Sciences [NIEHS]
# National Toxicology Program [NTP]
# We have developed a 1536-well cell-based assay for quantitative high throughput screening (qHTS) against a number of cell lines to determine in vitro caspase 3/7 activity of small molecules. This particular assay uses the SH-SY5Y cell line which is derived from human neuroblastoma.
# NCGC Assay Protocol Summary:
# The Caspase-Glo 3/7 assay (Promega) is a homogeneous method to measure caspase-3 and caspase-7 activities in cultured cells. The quantitation of caspase 3/7 activity is based on the cleavage of a peptide-aminoluciferin substrate. After caspase cleaves the substrate the free aminoluciferin is liberated and serves as the substrate of luciferase, which generates the light. The luminescent signal is proportional to the amount of caspase 3/7 activity present.
# Using the Caspase-Glo 3/7 assay, the amount of caspase 3/7 activity was measured in the SH-SY5Y cell line with complete culture medium following compound treatment for 16 hours. The assay was performed in opaque white 1536-well plates. In the screen, staurosporine and doxorubicin were used as positive controls. Library compounds were measured for their ability to cause the activation of caspase 3/7 in the cell line, as reflected by an increase in luminescence signal, in a concentration-dependent manner. Data were normalized to the controls for basal activity (DMSO only) and 100% stimulation (10 uM staurosporine). AC50 values were determined from concentration-response data modeled with the standard Hill equation.
# qHTS protocol for caspase 3/7 assay in SH-SY5Y cells
# [Step] [Parameter] [Value] [Description]
# 1. Reagent; 5 uL; 1500 SH-SY5Y cells/well
# 2. Time; 5 hr; 37 °C incubation
# 4. Controls; 23 nL; doxorubicin 7 pM to 100 uM & staurosporine 1.4 pM to 20 uM
# 5. Time; 16 hr; 37 °C incubation
# 6. Reagent; 5 uL; Caspase-Glo 3/7 reagent
# 7. Time; 1 hr; Room Temperature
# 8. Detection; Luminescence; Viewlux plate reader
# Keywords: caspase 3/7, apoptosis, SH-SY5Y cell line, luminescence, NTPHTS, NTPHTS_NCGC, NIEHS, EPA, DSSTox, MLSMR, MLSCN, NIH Roadmap, qHTS, NCGC
row,Structure (SMILES),caspase-3 activation [%]
1,Nc1cc(Cl)c([N+](=O)[O-])cc1O,-0.711
2,O=C(O)/C=C/C(=O)O,1.84
3,C=CCOC(=O)COCCC(C)C,0.675
4,NC=O,0.037
5,Clc1ccccn1,0.617
6,FC(F)(F)c1cccc(Cl)c1,-0.108
7,CC(=O)Nc1ccccc1C,1.46
8,C/C=C(/C)C#N,0.465
9,CC(=C/C=C/C(C)=C/C=C/C=C(C)/C=C/C=C(C)/C=C/C(=O)O)/C=C/C(=O)O,-1.58
10,CCCC(Cl)CCCC(Cl)CCC(Cl)CCC(Cl)CCC(Cl)CCCC(Cl)CCC (stereo not given),1.6
11,CCOc1cccc(N)c1,4.51
12,NC(=O)CCCCC(N)=O,-0.951
13,O=[N+]([O-])c1ccccc1CCO,1.35
14,CC(O)COC(C)(C)C (stereo not given),-0.877
15,Cc1ccco1,-0.656
16,CCCCN(CCO)CCCC,-0.119
17,N#CC1(O)CCCCC1,-1.87
18,Nc1cccc(N)c1,0.128
19,CC(C)c1ccccc1,-1.21
20,CCCCC(CC)C(=O)O (stereo not given),-3.39

row,Structure (SMILES),caspase-3 activation [%]
1,CCCCOCCOCCOCCCC,1.8
2,CC(N)CN (stereo not given),1.3
3,Nc1cccc(O)c1,0.72
4,OC(CCl)CCl,0.704
5,Nc1ccc(F)cc1F,0.0984
6,Nc1cccc(C(F)(F)F)c1,1.17
7,CCOc1ccc(NC(C)=O)cc1N,1.7
8,O=C(Cl)c1cccc([N+](=O)[O-])c1,-2.21
9,O=C(O)CNC(=O)c1ccc(CO)o1,-0.531
10,O=C(O)c1ccc(Cl)cc1Cl,-0.612
11,Nc1cccc2c(=O)[nH][nH]c(=O)c12,-0.597
12,CCc1ccccc1O,2.27
13,C=C(C)C(=O)OCCCCCC,-1.85
14,O=C(O)c1cccc(Cl)c1Cl,2.23
15,CC(C)(C)c1ccc(OCC2CO2)cc1 (stereo not given),1.2
16,CCCCCCCCN,0.809
17,Nc1ccc([N+](=O)[O-])c(N)c1,2.48
18,O=CNc1ccccc1,-0.465
19,C=CCOC(=O)CCCCCCCC,-0.384
20,C=CCn1c(=O)n(CC=C)c(=O)n(CC=C)c1=O,-0.893
